DT40 TDP1 no CPT: qHTS for Inhibitors of human tyrosyl-DNA phosphodiesterase 1 (TDP1): qHTS in cells in absence of CPT | 15% of 420,000 active | AID 686978, 2013 | Potency, µM (titrated, usually from 46.2 µM), without a hit: at the top dose activity change, negative = growth inhibition, hits mostly inhibitors | DT40 Tdp1-/- hTDP1 cells, no CPT, ATP luminescence, 48 h; note: potency is the fitted concentration of half-maximal effect; nearly all actives have a fitted effect of over 55% in size
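Chicken DT40 Tdp1-/- cells stably complemented with human TDP1 were seeded at 400 cells/well with DMSO in place of 20 nM camptothecin. After compound pinning, cells grew at least 48 hr at 37 °C; viability read by CellTiter-Glo luminescence.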
HT1080 IDH1KD tx: toxicity to HT-1080 IDH1 knockdown cells (counter line); Potency, µM (doses to about 46.1 µM), without a hit: top-dose activity, negative = toxicity, hits mostly cytotoxic; 2% of 360,000 active; HT-1080 IDH1 knockdown viability, ATP luminescence, 48 h;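 note: potency is the fitted concentration of half-maximal effect; 0% = DMSO wells and -100% = cell-free medium wells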
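% activity derives from luminescence (CellTiter-Glo), normalised to DMSO and no-cell wells. HT-1080-IDH1KD cells, 750/well, had 48 h compound exposure at 37 °C.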
HT1080-NT tox: kills 2HG-producing HT-1080-NT fibrosarcoma cells; HT-1080-NT fibrosarcoma viability, CellTiter-Glo ATP luminescence, 48 h; Potency, µM (doses to about 46.1 µM), for the others: at the top dose activity, negative = less viability, most hits filed as cytotoxic; 1.6% of 360,000 active; AID 686970;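 note: NT is the 2HG producing partner of a matched IDH1 knockdown line; potency is the fitted concentration of half-maximal effect; 0% = DMSO-treated cells and -100% = media-only wells without cells; nearly all actives have a fitted effect of over 55% in size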
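Luminescent CellTiter-Glo readout after 48 hours of compound exposure at 37 degrees C defined viability of HT-1080-NT cells. Activity was normalized to DMSO wells and cell-free media wells; concentration-response curves were fitted and assigned curve classes.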
IL-1B inflam inh: inhibitors of inflammasome signaling (IL-1 beta secretion); THP-1 LPS/ATP IL-1B secretion, AlphaLISA, 16 h; active compounds read low; AID 743279; activity change, % at 57.5 µM; 4.7% of 360,000 active; in the data active = activity change below about -50%; inconclusive = mostly about -30% to -49%
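Secreted IL-1B measured by AlphaLISA bead assay after 16 h compound exposure of THP-1 cells; compounds (final up to 57.5 uM) added 1 h before LPS (250 ng/mL) and ATP (1.25 mM) stimulation; lower signal means less secretion.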
DT40 TDP1 CPT: growth inhibition of DT40 Tdp1-/-;hTDP1 cells with camptothecin (screen for TDP1 inhibitors) | chicken DT40 Tdp1-/-;hTDP1 cells + 20 nM CPT, ATP luminescence, 48 h | Potency, µM (top dose mostly 46.2 µM), without a hit: at the highest dose activity change, negative = growth inhibition, actives largely listed as inhibitors | 12% of 420,000 active | AID 686979; note: potency is the fitted concentration of half-maximal effect; nearly all actives have a fitted effect of over 55% in size
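Chicken DT40 Tdp1-/- cells stably complemented with human TDP1 were seeded at 400 cells/well in medium containing 20 nM camptothecin, exposed to pin-transferred compounds, and grown at 37 °C for at least 48 hr. Viability was read as ATP luminescence.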
* marks the source's active call; other numbers are inactive results; u = inconclusive; x = not tested or not shown; [ ] = remark or other dose. Most compounds without a hit are left out; they make up all but 19% or so of the library. Unless noted, calls come from the whole dose curve; as a rule, active = well fitted curve in the direction sought with a large enough effect; inconclusive = small, poorly fitted or top-dose-only effect, or another doubt; inactive = no such curve, though single readings can be large; an effect the other way counts as inactive or inconclusive. Unless noted, % is set by controls: 0 for no effect and ±100 for the full control effect.

SMILES | DT40 TDP1 no CPT | HT1080 IDH1KD tx | HT1080-NT tox | IL-1B inflam inh | DT40 TDP1 CPT
CC(C)c1ccc(/C=N/NC(=O)c2ccccc2Cl)cc1 | 2.9µM* | 6.5µM* | 7.3µM* | -4 | 4.1µM*
Cc1ccccc1/C=c1\s/c(=C\C(=O)C(C)(C)C)[nH]c1=O | 10µM* | u | u | 37 | 13µM*
CC(C)(C)C1CCc2onc(C(=O)Nc3ccc4c(c3)OCO4)c2C1 (configuration not stated) | u | 13µM* | u | -29 | -28%
Cc1cc(C)c2c(=O)n(CC(=O)Nc3cccc(Cl)c3C)sc2n1 | 3.7µM* | u | u | 3 | 5.2µM*
Cc1c(NC(=O)C(C)OC(=O)/C=C/c2ccccc2)c(=O)n(-c2ccccc2)n1C (configuration not stated) | 2% | 0% | 9% | 2 | 1%
O=C(CC12CC3CC(CC(C3)C1)C2)N/N=C/c1ccc([N+](=O)[O-])o1 | 23µM* | u | u | u | 9.2µM*
COc1ccc(C(c2nnnn2C2CCCC2)N2CCC(C)CC2)cc1 (configuration not stated) | 23µM* | -7% | -10% | -17 | u
COc1ccc(-c2coc3ccc(OC4OC(COC(C)=O)C(OC(C)=O)C(OC(C)=O)C4OC(C)=O)cc3c2=O)cc1 (configuration not stated) | 1.1µM* | x | x | x | 2.7µM*
COc1ccc(N(CC(=O)Nc2ccc(C)c(C)c2)S(=O)(=O)c2c(C)n[nH]c2C)cc1 | u | -11% | -7% | -124* | u
CSc1ccc(C(=O)C2CCCN(C(=O)Cc3nonc3C)C2)cc1 (configuration not stated) | u | 8% | 7% | 7 | u
COC(=O)c1cc(COC(=O)c2cccnc2SC)oc1C | -4% | 1% | 10% | 0 | 3%
O=C(c1cccc(F)c1)N1CCN(c2cccc(C(F)(F)F)c2)CC1 | u | -13% | -5% | -27 | u
Nc1nc(C(=O)N2CCOCC2)nn1S(=O)(=O)c1ccc(Cl)cc1 | u | 6% | 12% | 0 | u
Cc1ccc(CN(Cc2ccco2)C(=O)c2ccccc2Cl)o1 | u | x | x | x | 23µM*
OC1CCN(c2c3c(nc4cc(-c5ccc(F)cc5)nn24)CCC3)CC1 | u | 20% | -25% | -20 | 16µM*
CC(C)CC(CO)N1CCN(C(=O)c2ccc(C(C)(C)C)cc2)CCC1=O (configuration not stated) | u | 9% | 12% | 14 | u
O/N=C1\CCC\C1=C/c1ccco1 | -1% | 8% | -1% | -1 | 7%
COc1ccc(-n2c(=O)c3c4c(sc3n(Cc3ccc(C)cc3C)c2=O)CCC4)c(OC)c1 | u | x | x | x | 18µM*
O=C(Nc1cccc(S(=O)(=O)N2CCCCC2)c1)c1ccccn1 | -26% | 14% | 14% | -84* | -19%
CC(=O)Nc1cc(-c2cccc(C(=O)NCCN(C)C)c2)cn2c(-c3ccc(S(C)(=O)=O)cc3)cnc12 | -29% | 2% | 4% | -17 | 5%
O=C(NCCCN1CCOCC1)c1cccc(NC(=O)c2ccccc2)c1 | -1% | 3% | 18% | 2 | 8%
C/C(=N\NC(=O)C(O)c1ccccc1)c1ccc(Br)s1 (configuration not stated) | u | -8% | 8% | 6 | -8%
O=C1CN(C(=O)COC(=O)CCc2ccccc2O)c2ccccc2N1 | -5% | -2% | -2% | -4 | -11%
COc1cc2ccccc2cc1C(=O)Nc1ccc(N2CCN(C(=O)C(C)C)CC2)cc1 | 10µM* | 0% | 18% | 2 | 16µM*
CC(C)(C)SCCNC(=O)/C=C/c1ccc(F)cc1 | u | u | u | 0 | u
SMILES | DT40 TDP1 no CPT | HT1080 IDH1KD tx | HT1080-NT tox | IL-1B inflam inh | DT40 TDP1 CPT
S=c1nc(-c2cc(Cl)ccc2Cl)[nH][nH]1 | -30% | 5% | -22% | -8 | -12%
Cc1nc2ccccn2c1C(=O)CSc1ccccc1Cl | 16µM* | -25% | -7% | -21 | 16µM*
CC(=O)c1ccc(NC(=O)C2CCN(S(=O)(=O)c3cccs3)CC2)cc1 | u | -5% | 0% | 3 | u
COc1cccc(OC)c1C(=O)Nc1ccccc1N1CCCC1 | -21% | -8% | -1% | -12 | -13%
Cc1ccc(OCC(=O)N2N=C(c3ccc(Cl)cc3)CC2c2ccco2)c([N+](=O)[O-])n1 (configuration not stated) | u | -26% | -27% | -54* | u
CCCCN(CC)CCNc1ncnc2onc(-c3ccc(Cl)cc3)c12 | -19% | x | x | x | -21%
O=[N+]([O-])c1ccc(Oc2cccc(C(F)(F)F)c2)nc1 | u | 1% | 6% | -18 | 13µM*
O=Cc1ccc2c(c1)OCCOCCOCCOCCO2 | 9% | -1% | 0% | -4 | 8%
CCn1c(=O)cc(OCC(=O)NCCCN2CCC(C)CC2)c2ccccc21 | -7% | -17% | -26% | -8 | -6%
COc1ccc(Br)cc1C1N2CC3(C)CN1CC(C)(C2)C3=O (configuration not stated) | -3% | 8% | 1% | 7 | -7%
C#CCOCCOCCOCCNc1nc(N2CCN(C(=O)CCCCCCCCCCNC(=O)[C@@H]([C@H](C)O)n3cc(C)nn3)CC2)nc(N2CCN(C(=O)CCCCCCCCCCNC(=O)[C@@H]([C@H](C)O)n3cc(C)nn3)CC2)n1 | 23µM* | 21µM* | -27% | -18 | u
Cc1ccc(S(=O)(=O)N2CCN(c3nc(C(C)C)c4c(c3C#N)CC(C)(C)OC4)CC2)cc1 | 16µM* | -29% | -4% | 7 | 16µM*
Cc1ccc(OCC(=O)N2CCN(C(=O)Cc3ccccc3)CC2)cc1 | -14% | -1% | -4% | -5 | -9%
COc1ccc(C(=O)NC(=S)Nc2cccc3nc(C)ccc23)cc1OC | 21µM* | -6% | 1% | 0 | u

Screens from PubChem.
